In ChEMBL document CHEMBL3988442, “University of Dundee, Small-Polar-MMV Screening Library” (2021) one finds Percent Effect data, which are given here for 40 compounds.

SMILES strings stand for the structures.

This experiment concerns the target AMP-activated protein kinase, AMPK (Homo sapiens) (UniProt P54646+O43741+P54619+Q9UGJ0+Q9Y478+Q13131+Q9UGI9). As to the kind of experiment: AMP-dependent Kinase enzyme assay. An in vitro enzyme assay that detects ADP turnover that is directly proportional to AMPK activity. This uses naive AMPK that is activated during the assay with MK-8722. Also on record: scale not given: direction of the effect not stated beside the values. To be noted: 30 µM. It counts as functional.
In the case of `CN(CCc1ccccn1)c1cnn(C)c(=O)c1Br`, the Percent Effect is -11.5%.

Turning to `CCc1c(C)nc2cc(-c3nccn3C)nn2c1N1CCCC(CO)C1` (stereo not given), the Percent Effect was found to be 26%.

With `COC1CCN(S(=O)(=O)N2CC[C@@](O)(C3CCC3)[C@H](C)C2)CC1`, the Percent Effect was -3.56%.

Take `O=C(NCCc1cccnc1)c1ccc2nccn2c1`: the Percent Effect was 0.0619%.

Regarding `CC(C)c1nc(CN(C)S(=O)(=O)c2cccs2)cs1`, the Percent Effect came out at 4.38%.

On to `C=Cn1cc(CN2CCC(c3ncc(Cl)cc3S(C)(=O)=O)CC2)c(C)n1`, for which the Percent Effect stood at 13.4%.

For the compound `CCc1nc(CCNc2ncccn2)sc1C`, the Percent Effect was -7.35%.

Consider `Cn1ccc(N2CCCC(NC(=O)c3ccc(Cl)o3)C2=O)n1` (stereo not given), for which the Percent Effect is 3.82%.

With `COc1ccc(Cc2nnc(NC(=O)C3CC34CCC4)s2)cc1OC` (stereo not given), the Percent Effect amounted to 4.1%.

For `CN(CCOc1ccc(C#N)cc1)CC1CCS(=O)(=O)C1` (stereo not given), the Percent Effect came out at 7.94%.

Take `CCc1cnc(N)nc1NCCC(=O)NC1CCCCC1`: the Percent Effect was -4.74%.

With `Cc1nn(C2CCCC2)c2nc(C(C)(C)CN3CCN(C)CC3)[nH]c12`, the Percent Effect was determined as 14.1%.

On to `COC(=O)CC1CCCCN1CC(=O)Nc1ccc(F)cc1Cl` (stereo not given), for which the Percent Effect stood at 8.66%.

For `CN(CCCOc1ccccc1Cl)C(=O)CN1CCNC1=O`, the Percent Effect turned out to be 10.2%.

Regarding `OCCN1CCCC(c2cccc(-c3ccccc3F)n2)C1` (stereo not given), the Percent Effect was 20.3%.

On to `CCc1ccc2nc(C)cc(C(=O)NC3CCNC3=O)c2c1` (stereo not given), for which the Percent Effect is -4.37%.

With `COc1ccc(Cl)cc1-n1nc(C2CCCC2)nc1Cn1cnnn1`, the Percent Effect is -6.62%.

As to `CCc1nc(C2CCCN2Cc2ncc(C)c(OC)c2C)no1` (stereo not given), the Percent Effect was determined as 0.391%.

Take `Cc1cc(C)n(CC2CCN(CC(O)Cn3cccn3)CC2)n1` (stereo not given): the Percent Effect was -0.567%.

As to `Cc1cc(N2CCOC(c3ccccn3)C2)nc(N)n1` (stereo not given), the Percent Effect is 10.1%.

Regarding `CC(C)NC(=O)CNC(=O)c1csc(Cc2ccccc2F)n1`, the Percent Effect worked out at 4.46%.

Regarding `CN(C)C(CNC(=O)CCNC(=O)OCC(F)(F)F)c1ccsc1` (stereo not given), the Percent Effect was 3.22%.

Consider `COCc1cccc(NC(=O)NCCCN(C)S(C)(=O)=O)c1`, for which the Percent Effect was -1.69%.

For `CCCS(=O)(=O)N1CCC(c2ccc(OC)cc2)CC1`, the Percent Effect amounted to 2.67%.

As for `NC(=O)NC1CCN(Cc2ccc(Br)c(F)c2)CC1`, the Percent Effect was found to be 4.07%.

As for `O=C(CN1CCC(c2nnc(C(F)(F)F)o2)CC1)Nc1cccnc1`, the Percent Effect is -5.12%.

`O=C(Nc1ccc(-c2csnn2)cc1)NC(CCO)C1CC1` (stereo not given): the Percent Effect was 12.3%.

In the case of `O=C(CC1COCCN1)N1CCCN(C2Cc3ccccc3C2)CC1` (stereo not given), the Percent Effect was -11.6%.

As for `O=C(C1CCCN(CCc2ccc3c(c2)CCO3)C1)N1CCCC1` (stereo not given), the Percent Effect came to 1.69%.

With `CN(CCSc1nncn1CC(F)(F)F)c1ccccc1`, the Percent Effect was determined as 8.89%.

For `CN(C)CCCC(=O)NC1CC(C)(C)Cc2nc(C(C)(C)C)ncc21` (stereo not given), the Percent Effect was determined as 8.49%.

Take `NC(=O)C1CCN(C(=O)CCSCc2ccccc2)CC1`: the Percent Effect is 8.64%.

As for `CCS(=O)(=O)NCc1nc(C)cc(N2CCOCC2)n1`, the Percent Effect was 0.985%.

For `CC(C)OCCCNC(=O)CN1CCN(c2nccs2)CC1`, the Percent Effect was found to be 4.26%.

For the compound `CSc1ccc(C(=O)C2CCCN(C(=O)CCn3cncn3)C2)cc1` (stereo not given), the Percent Effect came out at 10.4%.

With `Cc1cc(C(=O)N(C)C2CCS(=O)(=O)C2)c2ccc(F)cc2n1` (stereo not given), the Percent Effect is -7.82%.

For the compound `COCCN(CCOC)C(=O)c1cnn(C)c1C`, the Percent Effect is -3.12%.

As to `CN1CCN(C(=O)C2(NC(N)=O)CCCCC2)Cc2ccccc21`, the Percent Effect came to 0.804%.

In the case of `Cc1noc(C)c1-c1n[nH]c2c1CN(S(=O)(=O)c1cccnc1)CC2`, the Percent Effect stood at 1.02%.

With `CSc1nccc(N2CCC3(CCCN(CCc4ccccc4)C3)C2)n1` (stereo not given), the Percent Effect amounted to 5.34%.
